This is a sample that favours compounds with a hit; in the whole collection about 3.7% have one here.
Bead autofluor – compound fluorescence in toxin protease inhibitor counterscreen; compound autofluorescence counterscreen, microsphere flow cytometry; stronger effect = higher value; fluorescence intensity (no concentration beside the values); actives 3.1% (n = 360,000); AID 624483; in the data active = fluorescence intensity above about 16000; inconclusive = no clear call, values can overlap the other calls
BoNT F protease – inhibitors of Botulinum neurotoxin F light chain protease. inhibition, % at 10 µM. AID 588497. Multiplex microsphere protease cleavage assay, flow cytometry. actives 0.22% (n = 360,000); in the data active = inhibition above about 35%, passing the limit was not always enough; inconclusive = no clear call, values can overlap the other calls
Anthrax LF inh2 – inhibitors of Bacillus anthracis lethal factor protease. P15917. multiplex microsphere protease cleavage assay, LF. inhibition, % at 10 µM. actives 0.12% (n = 360,000); in the data active = inhibition above about 30%; inconclusive = no clear call, values can overlap the other calls
MazF activator – activators of E. coli MazEF toxin-antitoxin RNase; P0AE70; FAM/BHQ RNA-DNA oligo cleavage fluorescence, 5 h; activation, % at 20 µM; actives 0.32% (n = 350,000); AID 504720; in the data active = activation above about 50%
Target sequence (P0AE70 whole entry, looked up): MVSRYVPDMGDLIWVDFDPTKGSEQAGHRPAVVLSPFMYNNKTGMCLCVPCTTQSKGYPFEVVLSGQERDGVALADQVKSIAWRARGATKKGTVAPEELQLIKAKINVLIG
BoNT A protease – inhibitors of Botulinum neurotoxin A light chain protease; multiplex microsphere protease substrate cleavage, flow cytometry; inhibition, % at 10 µM; actives 0.17% (n = 360,000); in the data active = inhibition above about 30%; inconclusive = no clear call, values can overlap the other calls
BoNTA LC inh 2 – inhibitors of botulinum neurotoxin A light chain protease; shares compounds with BoNT A protease; multiplex microsphere protease cleavage assay, flow cytometry; inhibition, % at 10 µM; actives 10% (n = 150); in the data active = inhibition above about 24%
LF protease CP2 – inhibitors of Bacillus anthracis lethal factor protease; shares compounds with BoNT A protease; multiplex microsphere protease cleavage assay; inhibition, % at 10 µM; actives 7% (n = 150); AID 602327
BoNT-F LC CP2 – BoNT/F light chain protease inhibition; shares compounds with BoNT A protease; multiplex microsphere protease cleavage assay, flow cytometry; inhibition, % at 10 µM; actives 7% (n = 150); AID 602336
Of the large screens only hits and unclear results are named; the others gave an inactive call (follow-up assays come after a bar, where shown). Cut-off read from the data, not from the text of the source, unless noted: active = inhibition above about 25%; inactive = the rest.

Cc1cc(Br)ccc1SCC(=O)OCC(=O)Nc1ccc2[nH]c(=O)[nH]c2c1	BoNT F protease 62, Anthrax LF inh2 36 | BoNTA LC inh 2 inactive | LF protease CP2 inactive | BoNT-F LC CP2 inactive
O=C1CSC(c2cccnc2)N1c1ccccc1 (stereo not given)	none
Cc1nc2ccc(NC(=O)c3cccc(S(=O)(=O)N4CC(C)OC(C)C4)c3)cc2s1 (stereo not given)	Anthrax LF inh2 30 | BoNTA LC inh 2 inactive | LF protease CP2 inactive | BoNT-F LC CP2 inactive
CCc1cc2c(=O)c(-c3nc4ccccc4n3C)c(C)oc2c(CN2CCN(CCO)CC2)c1O	none
O=C(CCNC(=O)c1ccco1)Nc1ccc(SC(F)F)cc1	none
Cc1cc2cc(CNC(=O)c3ccc(Br)o3)ccc2[nH]1	BoNT A protease 67 | BoNTA LC inh 2 inactive | LF protease CP2 inactive | BoNT-F LC CP2 inactive
Cc1cc2ccccc2n1CCNC(=O)C(C)Oc1ccccc1 (stereo not given)	BoNT A protease 79 | BoNTA LC inh 2 inactive | LF protease CP2 inactive | BoNT-F LC CP2 inactive
CCCCCCCCC(c1nc2cc(C)c(C)cc2[nH]1)n1c(=O)c(-c2ccccc2Br)nc2ccccc21 (stereo not given)	none (no result: MazF activator) | BoNTA LC inh 2 28 | LF protease CP2 inactive | BoNT-F LC CP2 inactive
CC(C(=O)NC1CCCC1)N1CCN(Cc2ccccc2)CC1 (stereo not given)	none
COc1ccc(C(=O)NC2CC(C)(C)NC(C)(C)C2)cc1S(=O)(=O)N1CCOCC1	none
Cc1cc2ccccc2n1CCNC(=O)c1ccc(S(=O)(=O)N2CCCCC2)cc1	BoNT A protease 59 | BoNTA LC inh 2 53 | LF protease CP2 inactive | BoNT-F LC CP2 inactive
Cc1c(C(=O)NCc2ccc3c(c2)cc(C)n3C)cccc1[N+](=O)[O-]	BoNT A protease 78 | BoNTA LC inh 2 inactive | LF protease CP2 inactive | BoNT-F LC CP2 inactive
CCCCn1c(N)c(N(C)C(=O)C2CC(=O)N(Cc3ccco3)C2)c(=O)[nH]c1=O (stereo not given)	none
CC(C)(C)c1ccc(CC(=O)N2CCC2(C)C(=O)Nc2cccc3c2CCCC3)cc1 (stereo not given)	none (no result: MazF activator)
O=C(NCC1CCCN(Cc2ccc3nonc3c2)C1)c1ccc(F)cc1 (stereo not given)	none
Cc1nc2ccccc2c(=O)n1-c1nccs1	none (no result: MazF activator)
Cc1cc2cc(CNC(=O)Cc3cccs3)ccc2n1C	BoNT A protease 75 | BoNTA LC inh 2 inactive | LF protease CP2 inactive | BoNT-F LC CP2 inactive
C#CCOCCOCCOCCNc1nc(N2CCN(C(=O)CCCCCCCCCCNC(=O)[C@H](CO)n3cc(CCCSC)nn3)CC2)nc(N2CCN(C(=O)CCCCCCCCCCNC(=O)[C@H](CCCN=C(N)N)n3cc(C[C@@H](C)CC)nn3)CC2)n1	none
Cc1cc(C)c(S(=O)(=O)NCCn2c(C)cc3ccccc32)c(C)c1	BoNT A protease 42 | BoNTA LC inh 2 inactive | LF protease CP2 inactive | BoNT-F LC CP2 inactive
CCN(CC)CCNC(=O)CN1C(=O)CSc2ccc(S(=O)(=O)N3CCOCC3)cc21	none
CN=C(Nc1cccc(Cl)c1)SC1CC(=O)N(c2ccc(OC)cc2)C1=O (stereo not given)	none
O=C(CSc1nnnn1-c1ccccc1)Nc1ccc(N2CCOCC2)c(Cl)c1	none
Cc1cccc(NC(=O)NCc2ccc3c(c2)cc(C)n3C)c1	BoNT A protease 58 | BoNTA LC inh 2 inactive | LF protease CP2 inactive | BoNT-F LC CP2 inactive
Cc1ccc(CNC(=O)C2CCN(S(=O)(=O)c3ccc4c(c3)CC(C)N4C(=O)C3CCC3)CC2)o1 (stereo not given)	none
CN(CC(=O)N1CCc2ccccc2C1)c1ccccc1	none
COc1ccc(CCn2c(=N)c(S(=O)(=O)c3ccccc3)cc3c(=O)n4ccccc4nc32)cc1	none
Cn1ccc2c(-c3ccc(F)nc3)cc3c(c21)C1CCC3C1 (stereo not given)	Anthrax LF inh2 37, BoNT A protease 50 (no result: MazF activator) | BoNTA LC inh 2 33 | LF protease CP2 32 | BoNT-F LC CP2 inactive
COc1ccc(NS(=O)(=O)c2cccc3cccnc23)cc1	none
CCOC(=O)N(c1ccccc1)P1(=S)OCCO1	none (no result: Bead autofluor, BoNT F protease, Anthrax LF inh2, BoNT A protease)
Cc1cc2cc(CNC(=O)c3cccc([N+](=O)[O-])c3)ccc2[nH]1	BoNT A protease 79 | BoNTA LC inh 2 27 | LF protease CP2 inactive | BoNT-F LC CP2 inactive
Cc1cc2ccccc2n1CCNC(=O)C(C)C	Anthrax LF inh2 60, BoNT A protease 80 | BoNTA LC inh 2 29 | LF protease CP2 34 | BoNT-F LC CP2 inactive
O=C1Nc2ccccc2C1(O)C/C(=N/O)c1ccccc1 (stereo not given)	none
O=C(Nc1ccccc1)c1cc(C2CCCCN2C(=O)CCc2ccccc2)on1 (stereo not given)	none (no result: MazF activator)
CCOC(=O)c1ccc(NS(=O)(=O)c2cn(C)cn2)cc1	none
CN(CC(=O)Nc1cccc(F)c1)C(=O)c1ccc(N2CCCCC2)c([N+](=O)[O-])c1	none (no result: Bead autofluor, BoNT F protease, Anthrax LF inh2, BoNT A protease)
Cc1cc2ccccc2n1CCNC(=O)Cc1ccccc1	BoNT A protease 72 | BoNTA LC inh 2 24 | LF protease CP2 30 | BoNT-F LC CP2 inactive

Screens deposited in PubChem BioAssay by several laboratories.
